Results with a measured potency or affinity are listed apart. A number with no mark means an inactive call. No cut-off for these calls is given here.

This test addresses T1, fMet-Leu-Phe receptor (Homo sapiens) (UniProt P21462).
T1 sequence (whole entry): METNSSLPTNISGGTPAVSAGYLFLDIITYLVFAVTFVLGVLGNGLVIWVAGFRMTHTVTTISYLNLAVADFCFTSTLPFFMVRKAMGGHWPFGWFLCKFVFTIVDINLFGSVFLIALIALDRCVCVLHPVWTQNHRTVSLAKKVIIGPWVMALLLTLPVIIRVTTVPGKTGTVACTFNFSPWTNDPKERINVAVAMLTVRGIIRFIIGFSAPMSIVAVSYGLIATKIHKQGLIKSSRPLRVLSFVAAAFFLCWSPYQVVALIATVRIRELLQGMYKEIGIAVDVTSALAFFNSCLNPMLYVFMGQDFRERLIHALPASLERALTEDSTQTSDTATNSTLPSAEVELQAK
Description: FPR1 fluorescent ligand binding inhibitors, dose response, cell-based, flow cytometry, Ki from IC50 (AID 724). The format is functional. In general terms: A flow cytometer gives signals particle by particle.
As to `COc1ccc(OC)c(CNC(=O)Cn2c(=O)sc3ccccc32)c1`, the KI MICROM is over 44.3 µM.
With `COCCN1C(=O)C(O)=C(C(=O)c2ccccc2)C1c1ccccc1OC` (stereo not given) the figure was 12.4 µM; with `COc1cccc(-c2ccnc3[nH]n(-c4ccccc4)c(=O)c23)c1`, over 44.3 µM; with `CC(C)C(=O)N(Cc1ccco1)S(=O)(=O)c1cccc2cccnc12`, over 44.3 µM.
With `O=C1CC(c2ccccc2C(F)(F)F)C2=C(CC(c3cccs3)CC2=O)N1` (stereo not given) the figure was over 44.3 µM; with `CCc1cc2c(=O)c(-c3nc4ccccc4n3C)c(C)oc2cc1OC(C)=O`, 0.3 µM (active).
The result for `COc1ccc(C2C(C(=O)N3CCCC(C)C3)c3ccccc3C(=O)N2C)cc1` (stereo not given) reads over 44.3 µM; that for `COc1cccc(/C=C2/C(=O)NN(c3ccc(C)cc3)C2=O)c1`, over 44.3 µM.
As for `Cc1[nH]c2c(-c3ccc(Cl)cc3)c(C(F)(F)F)nn2c(=O)c1Cc1ccccc1`, the KI MICROM is 2.5 µM (active).
The result for `CCCC(=O)N(Cc1ccco1)S(=O)(=O)c1cccc2cccnc12` reads over 44.3 µM; that for `Cc1sc2c(c1C)c(=O)n(Cc1ccccc1)c(=O)n2Cc1ccccc1F`, over 44.3 µM; that for `COc1ccccc1-c1c(C(F)(F)F)oc2cc(OC(=O)c3ccco3)ccc2c1=O`, 1.1 µM (active).
The result for `CCC(C)(C(=O)NC1CCCCC1)N(Cc1cccs1)C(C)=O` (stereo not given) reads over 44.3 µM.
With `Cc1cccc(C)c1NC(=O)C(NC(=O)Cc1cccs1)c1ccccc1` (stereo not given), the KI MICROM was over 44.3 µM.
The result for `COc1ccc(-c2c(C(F)(F)F)oc3cc(OC(=O)c4ccco4)ccc3c2=O)cc1OC` reads 3.3 µM (active).
The result for `O=C(Oc1ccc2c(=O)c(-c3ccccc3Cl)c(C(F)(F)F)oc2c1)c1cccs1` reads 1.1 µM (active).
The result for `O=C(Oc1ccc2c(=O)c(Oc3ccccc3Br)c(C(F)(F)F)oc2c1)c1cccs1` reads over 44.3 µM.
Turning to `COc1ccc(-c2c(C)nn3c(=O)c4c([nH]c23)CCCC4)cc1`, the KI MICROM was over 44.3 µM.
Take `Cc1cccc(C2CC(=O)NC3=C2C(=O)CC(c2cccs2)C3)c1` (stereo not given): the KI MICROM was over 44.3 µM.
The result for `COc1ccc(-c2c(C(F)(F)F)oc3cc(OC(=O)c4cccnc4)ccc3c2=O)cc1OC` reads 8.9 µM (active).

The record behind these values is ChEMBL document CHEMBL1201862, “PubChem BioAssay data set” (2004).
